# Measurements taken from the supplement of paper PMC7366291.
# Counter-ions that a name gives are not always drawn. ± gives the standard deviation or the standard deviation of the averaged measurements.
# Legend:
# Details in all cases: 25 µM; exposure: 24-48 hpf
# [1] = system: Danio rerio Tg(wt1b:EGFP) embryo, pronephros; assay: glomerular separation, fold change vs DMSO control; higher = glomeruli further apart (abnormal)
# Procedure, shortened: (§1)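 From 24 to 48 hpf, at 28.5°C, dechorionated Tg(wt1b:EGFP) zebrafish embryos sat in HEPES-buffered E3 with 0.003% PTU carrying 25 μM compound and 0.5% DMSO. Their pronephroi were imaged dorsally in 96-well plates filled with agarose, using 470 nm light and 10 z-slices. A Fiji macro measured distances and angles between 16 reference points that were set manually on maximum projections, and any value more than 2 SD from its feature mean was excluded. Features are expressed as fold change relative to the mean of DMSO-treated embryos imaged on the same day.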
# [2] = system: Danio rerio Tg(wt1b:EGFP) embryo, pronephros; assay: glomerular width (mean of left and right), fold change vs DMSO control; higher = wider glomerulus
# Procedure, shortened: as §1
# [3] = system: Danio rerio Tg(wt1b:EGFP) embryo, pronephros; assay: fraction of imaged embryos annotated as normal kidney; higher = less nephrotoxic; extreme values may be limits of the assay
# Procedure, shortened: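 Dechorionated Tg(wt1b:EGFP) zebrafish embryos were exposed in 12-well plates to 25 μM compound in 0.5% DMSO, 5 mM HEPES-buffered E3 with 0.003% PTU, from 24 to 48 hpf at 28.5°C. Tricaine-anaesthetised larvae were oriented dorsally in agarose-filled 96-well plates, and pronephroi were imaged by widefield fluorescence (470 nm, 10 z-slices). Each embryo was manually annotated from maximum projections. The read-out is the fraction of embryos per treatment assigned to the normal-kidney category.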
# [4] = system: Danio rerio Tg(wt1b:EGFP) embryo, pronephros; assay: pronephric angle neck segment to proximal convoluted tubule (mean of left and right), fold change vs DMSO control; higher = larger pronephric angle
# Procedure, shortened: as §1
SMILES,glomerular separation [1],glomerular width [2],fraction of imaged embryos annotated as normal kidney [3],pronephric angle neck segment [4]
CC(=O)[C@H]1CC[C@H]2[C@@H]3C[C@H](C)C4=CC(=O)CC[C@]4(C)[C@H]3[C@@H](O)C[C@]12C [Medrysone],1.02 ± 0.44,1.17 ± 0.072,0.417,0.957 ± 0.019
Cc1nc2ccccn2c(=O)c1CCN1CCC(C(=O)c2ccc(F)cc2)CC1 [Pirenperone],0.831 ± 0.3,1.05 ± 0.037,1,0.924 ± 0.0096
C[C@H]1[C@H](NC(=O)/C(=N\OC(C)(C)C(=O)O)c2csc(N)n2)C(=O)N1S(=O)(=O)O [Aztreonam],0.857 ± 0.2,1.143 ± 0.0015,0.917,0.9634 ± 0.0095
NCCc1cc[nH]n1 [Betazole hydrochloride],1.28 ± 0.54,0.9705 ± 0.0028,0.917,1.05 ± 0.012
O=C(Oc1cccc2cccnc12)c1ccccc1 [Benzoxiquine],3.04 ± 1.1,0.56 ± 0.11,0.0833,1.1 ± 0.022
CC1=C(C(=O)O)N2C(=O)[C@@H](NC(=O)[C@H](N)c3ccc(O)cc3)[C@H]2SC1 [Cefadroxil],1.23 ± 0.49,1.08 ± 0.042,0.833,0.923 ± 0.049
COC(=O)[C@H](c1ccccc1Cl)N1CCc2sccc2C1 [Clopidogrel],1.06 ± 0.52,0.893 ± 0.055,0.833,1.05 ± 0.054
CC(=O)O[C@H]1C(=O)[C@@]2(C)[C@H]([C@H](OC(=O)c3ccccc3)[C@]3(O)C[C@H](OC(=O)[C@H](O)[C@@H](NC(=O)c4ccccc4)c4ccccc4)C(C)=C1C3(C)C)[C@]1(OC(C)=O)CO[C@@H]1C[C@@H]2O [Paclitaxel],1.59 ± 0.55,1.06 ± 0.015,1,0.964 ± 0.021
CCC(NC(C)C)C(O)c1ccc(O)c(O)c1 (stereo not drawn) [Isoetharine mesylate salt],1.01 ± 0.56,1.074 ± 0.0074,0.75,1.01 ± 0.032
CN(CCCN1c2ccccc2CCc2ccccc21)CC(=O)c1ccc(Cl)cc1 [Lofepramine],1.23 ± 0.38,0.98 ± 0.035,0.917,1.09 ± 0.011
NCCCCCC(=O)O [Aminocaproic acid],0.833 ± 0.35,0.961 ± 0.022,1,1.02 ± 0.055
CO[C@@]1(NC(=O)Cc2cccs2)C(=O)N2C(C(=O)O)=C(COC(N)=O)CS[C@@H]21 [Cefoxitin sodium salt],0.796 ± 0.27,0.975 ± 0.012,0.833,0.968 ± 0.04
NS(=O)(=O)c1cc2c(cc1C(F)(F)F)NCNS2(=O)=O [Hydroflumethiazide],0.97 ± 0.25,1.07 ± 0.035,0.727,1.04 ± 0.14
CCN(CC)CCOC(=O)c1ccc(N)cc1 [Procaine hydrochloride],0.828 ± 0.2,1.057 ± 0.0024,0.667,1.081 ± 0.0098
Cc1ccc(-c2cc(C(F)(F)F)nn2-c2ccc(S(N)(=O)=O)cc2)cc1 [Celecoxib],0.968 ± 0.38,0.913 ± 0.059,0.833,1.06 ± 0.014
CCN[C@H]1C[C@H](C)S(=O)(=O)c2sc(S(N)(=O)=O)cc21 [Dorzolamide hydrochloride],1.08 ± 0.35,0.955 ± 0.029,0.75,1.024 ± 0.0028
CC(C)NCC(O)COc1ccc(CCOCC2CC2)cc1 (stereo not drawn) [Betaxolol hydrochloride],1.15 ± 0.6,1 ± 0.065,1,0.987 ± 0.025
CC(=O)O[C@@]12CO[C@@H]1C[C@H](O)[C@@]1(C)C(=O)[C@H](O)C3=C(C)[C@@H](OC(=O)[C@H](O)[C@@H](NC(=O)OC(C)(C)C)c4ccccc4)C[C@@](O)([C@@H](OC(=O)c4ccccc4)[C@H]21)C3(C)C [Docetaxel],1.11 ± 0.48,0.978 ± 0.051,0.917,1.007 ± 0.0081
COc1ncnc(NS(=O)(=O)c2ccc(N)cc2)c1OC [Sulfadoxine],0.694 ± 0.18,0.997 ± 0.062,0.833,1.02 ± 0.066
c1ccc(-c2ccc(C(c3ccccc3)n3ccnc3)cc2)cc1 (stereo not drawn) [Bifonazole],1.24 ± 0.55,0.786 ± 0.019,0.417,1.22 ± 0.14
CN(C)CCOC(C)(c1ccccc1)c1ccccn1 (stereo not drawn) [Doxylamine succinate],1.15 ± 0.53,0.9589 ± 0.009,0.818,1.01 ± 0.065
CCOC(=O)[C@H](CCc1ccccc1)N[C@@H](C)C(=O)N1[C@H](C(=O)O)C[C@@H]2CCC[C@@H]21 [Ramipril],0.977 ± 0.26,0.8501 ± 0.0032,1,1.037 ± 0.0046
"CCN(CC)CCOc1ccc(C(=C(Cl)c2ccccc2)c2ccccc2)cc1 [Clomiphene citrate (Z,E)]",1.1 ± 0.41,0.981 ± 0.019,0.75,0.974 ± 0.053
Oc1ncnc2[nH]ncc12 [Allopurinol],0.837 ± 0.22,0.984 ± 0.018,0.75,0.9723 ± 0.0072
Cc1ccnc2c1NC(=O)c1cccnc1N2C1CC1 [Nevirapine],1.13 ± 0.48,1.02 ± 0.016,0.917,1.03 ± 0.048
CC(=O)N(CC(O)CN(C(C)=O)c1c(I)c(C(=O)NCC(O)CO)c(I)c(C(=O)NCC(O)CO)c1I)c1c(I)c(C(=O)NCC(O)CO)c(I)c(C(=O)NCC(O)CO)c1I (stereo not drawn) [Iodixanol],0.874 ± 0.28,1.043 ± 0.0099,0.917,1 ± 0.048
CCCc1ncc(C[n+]2ccccc2C)c(N)n1 [Amprolium hydrochloride],1.14 ± 0.19,0.936 ± 0.042,1,1 ± 0.018
